# IL-1B inflam inh: inhibitors of inflammasome signaling (IL-1 beta secretion) | activity change, % at 57.5 µM | THP-1 LPS/ATP IL-1B secretion, AlphaLISA, 16 h; stronger effect = lower value | actives 4.7% (n = 360,000) | AID 743279; in the data active means activity change below about -50%; inconclusive means mostly about -30% to -49%; further: on the % scale 0 is the no-effect control and ±100 the full control effect
#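 Secreted IL-1B measured by AlphaLISA bead assay after 16 h compound exposure of THP-1 cells; compounds (final up to 57.5 uM) added 1 h before LPS (250 ng/mL) and ATP (1.25 mM) stimulation; lower signal means less secretion.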
# DT40 TDP1 CPT: growth inhibition of DT40 Tdp1-/-;hTDP1 cells with camptothecin (screen for TDP1 inhibitors); actives 12% (n = 420,000); chicken DT40 Tdp1-/-;hTDP1 cells + 20 nM CPT, ATP luminescence, 48 h; Potency, µM (titrated, usually from 46.2 µM), for the others: at the top dose activity change, negative = growth inhibition, actives largely listed as inhibitors; further: potency means the concentration at half of the fitted maximal effect; on the % scale 0 is the no-effect control and ±100 the full control effect; nearly all actives have a fitted effect of over 55% in size
#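 Cell growth measured by CellTiter-Glo luminescence after a minimum 48 h, 37 C compound exposure with 20 nM CPT in Tdp1-knockout DT40 cells stably expressing hTDP1, seeded 400/well; qHTS titration format.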
# ASM inhibitor: inhibitors of human secretory acid sphingomyelinase; Potency, µM (highest dose often 57.5 µM), inactives show at the highest dose activity change, negative = inhibition, actives largely listed as inhibitors; P17405; placental ASM, HMU-PC fluorogenic substrate, 60 min; actives 0.006% (n = 340,000); AID 504937; further: potency means the concentration at half of the fitted maximal effect
# Target sequence (P17405 47-631 limits assumed): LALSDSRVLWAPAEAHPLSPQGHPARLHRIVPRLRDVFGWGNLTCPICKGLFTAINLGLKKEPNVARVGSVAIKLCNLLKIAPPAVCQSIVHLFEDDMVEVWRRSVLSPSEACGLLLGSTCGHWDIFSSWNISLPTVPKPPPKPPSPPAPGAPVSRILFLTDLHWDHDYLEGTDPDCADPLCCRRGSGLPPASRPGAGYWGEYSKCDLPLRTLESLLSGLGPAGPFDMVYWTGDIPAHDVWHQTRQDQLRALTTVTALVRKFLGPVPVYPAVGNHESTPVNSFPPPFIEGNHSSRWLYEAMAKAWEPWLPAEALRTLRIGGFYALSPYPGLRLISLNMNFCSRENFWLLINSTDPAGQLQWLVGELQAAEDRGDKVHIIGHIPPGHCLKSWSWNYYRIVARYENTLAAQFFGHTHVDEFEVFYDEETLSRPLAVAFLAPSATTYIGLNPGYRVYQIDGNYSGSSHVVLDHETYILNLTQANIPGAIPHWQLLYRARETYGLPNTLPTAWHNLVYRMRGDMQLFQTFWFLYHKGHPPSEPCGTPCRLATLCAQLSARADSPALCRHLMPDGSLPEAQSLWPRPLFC
#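 qHTS format. ASM enzyme prepared from human placenta hydrolyses the fluorogenic substrate HMU-PC0 (9 uM final) over 60 min at 37 °C after a 10 min compound preincubation.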
# TGFb SMAD3 inh: inhibitors of TGF-b signaling; HepG2 CAGA-GFP TGF-b/SMAD3 reporter, GFP fluorescence, 18 h; TGF-beta stimulated, 500 pg/mL final; Potency, µM (doses to about 46.1 µM), without a hit: at the top dose activity, negative = inhibition, usual class: inhibitors; actives 1.2% (n = 410,000); AID 588855; further: potency means the concentration at half of the fitted maximal effect; on the % scale 0 is the no-effect control and ±100 the full control effect; nearly all actives have a fitted effect of over 65% in size
#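 Smad-responsive CAGA-GFP expression was quantified in HEPG2 cells exposed to compounds and 500 pg/mL final TGF-beta for 18 h at 37 degrees C; unstimulated wells defined full inhibition.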
# DT40 TDP1 no CPT: qHTS for Inhibitors of human tyrosyl-DNA phosphodiesterase 1 (TDP1): qHTS in cells in absence of CPT; actives 15% (n = 420,000); Potency, µM (series often up to 46.2 µM), without a hit: top-dose activity change, negative = growth inhibition, actives largely listed as inhibitors; AID 686978, 2013; DT40 Tdp1-/- hTDP1 cells, no CPT, ATP luminescence, 48 h; further: potency means the concentration at half of the fitted maximal effect; on the % scale 0 is the no-effect control and ±100 the full control effect; nearly all actives have a fitted effect of over 55% in size
#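 Stably hTDP1-transfected Tdp1-null chicken DT40 cells were treated with library compounds minus camptothecin and grown for at least 48 hr at 37 °C, after which cellular ATP was quantified by luminescence.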
# HepG2 tox: counter-screen for TGF-b inhibitors: cytotoxicity in HepG2 cells; HepG2 CAGA-GFP viability, ATP luminescence, 18 h; Potency, µM (highest dose often 46.1 µM), inactives show at the highest dose activity change, negative = cytotoxicity, actives largely listed as cytotoxic; actives 0.76% (n = 410,000); further: potency means the concentration at half of the fitted maximal effect
#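 CellTiter-Glo luminescence gave cytotoxicity after 18 hours at 37 degrees C. The cells were HepG2 CAGA-GFP in 1% FBS DMEM, stimulated with 500 pg/mL TGF-beta after compound addition. %Activity was normalised to no-cell wells (complete cell-killing) and DMSO (no toxicity), and curves were fitted and classified.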
# Starred values were filed as active, the others as inactive; i = inactive; u = inconclusive; x = no result shown; [ ] = another dose, or the depositor's remark. Sampled rows, rich in hits. Any-hit rate of the full collection: about 19%. Unless noted, the call rests on the fitted dose curve; in most records, active means well fitted curve in the direction sought with a large enough effect; inconclusive means small, poorly fitted or top-dose-only effect, or another doubt; inactive means no such curve, though single readings can be large; an effect the other way counts as inactive or inconclusive.
SMILES,IL-1B inflam inh,DT40 TDP1 CPT,ASM inhibitor,TGFb SMAD3 inh,DT40 TDP1 no CPT,HepG2 tox
CCn1c(C)cc(C(=O)COC(=O)c2cccnc2SC)c1C,-9,16µM*,-2%,5%,u,8%
CC1CCCCC1NC(=O)COC(=O)c1ccc2c(=O)n3c(nc2c1)CCC3 (stereo not given),1,-10%,44%,-14%,7%,-8%
CC(C)OC(=O)c1cn(-c2ccccc2)nc1-c1ccco1,-90*,u,1%,-19%,u,-35%
Cc1ccc(Cl)cc1NC(=O)c1oc2ccc(S(=O)(=O)N3CCCCC3)cc2c1C,x,-14%,x,1%,-24%,-24%
COc1cc(C(=O)Nc2ccc(-c3cc(C(F)(F)F)nn3-c3ccccc3)cc2)cc(OC)c1OC,x,16µM*,x,-24%,15µM*,-28%
CSc1nnc(C)c(/C=C/NOCc2ccc(Cl)cc2)n1,-17,-11%,-23%,-1%,-24%,-14%
CC1(C)CC2CC(C)(CN2C(=S)NC(=O)c2ccccc2Cl)C1 (stereo not given),17,u,-2%,4%,18µM*,-32%
COC(=O)c1c(NC(=O)CC2Nc3cc(C)c(C)cc3NC2=O)sc(C)c1C (stereo not given),7,21µM*,2%,164%,u,-18%
CSCCC(NS(=O)(=O)c1cccc(C(F)(F)F)c1)C(=O)N(C)CCOc1ccc(Cl)cc1 (stereo not given),-57*,u,x,u,u,1%
COCC(=O)N1c2nc(C(C)C)nn2C2(CCCCC2)[C@@H]2CCCC[C@@H]21,x,2.9µM*,x,-29%,2.9µM*,-1%
CC1=NN(C(=O)c2csc(C)c2C)C(O)(C(F)(F)F)C1 (stereo not given),0,0.65µM*,2%,-8%,0.92µM*,-10%
COC(=O)c1ccc(NC(=O)c2ccc3nccnc3c2)cc1,-27,-24%,-1%,-13%,29µM*,-11%
COc1ccc(-n2ncc(C(=O)NCCN3CCOCC3)c2C2CCN(C(=O)OC(C)(C)C)CC2)cc1,x,-12%,x,-24%,-18%,2%
COc1ccccc1N1CCN(C(=O)C(Sc2ccccc2)c2ccccc2)CC1 (stereo not given),u,18µM*,-2%,u,u,8%
CCOC(=O)C1=C(COC(=O)CSc2ccc(C)cc2)NC(=O)NC1C (stereo not given),54,2%,1%,3%,13%,-8%
COc1ccccc1CNC(=O)Cn1cc2c(n1)-c1c(oc(C(=O)N3CCOCC3)c1C)CC2,x,u,x,-24%,23µM*,-3%
CCOc1ccc2nc(NC(=O)CS(=O)(=O)c3ccccc3)sc2c1,0,-9%,-9%,5%,u,1%
COc1ccc(/C=N\NC(=O)c2ccccc2)cc1COc1ccccc1,i,u,-9%,4%,u,0%
CCOc1ccccc1NC(=O)CSc1nc2[nH]ncc2c(=O)[nH]1,16,-2%,-1%,1%,-18%,-3%
Cc1ccccc1CC(=O)N1CCCc2ccccc21,44,-10%,4%,-3%,u,8%
CC1CC2(CCCC2)N(C(=O)N(C)C)c2ccc(F)cc21 (stereo not given),-2,11%,2%,3%,-6%,-2%
CSc1nc2ccc(NC(=O)CS(=O)(=O)c3ccccc3)cc2s1,-22,-8%,x,-18%,u,-53%
Cc1cc(C)cc(NC(=O)CSc2ccc(-c3ccccn3)nn2)c1,61,16µM*,x,u,u,-35%
CNC(=O)COC(=O)c1cccnc1SC,-22,1%,-4%,-5%,-12%,-4%
CSc1ncccc1C(=O)N1CCN(S(=O)(=O)c2ccccc2)CC1,21,-3%,3%,4%,-1%,-4%
SMILES,IL-1B inflam inh,DT40 TDP1 CPT,ASM inhibitor,TGFb SMAD3 inh,DT40 TDP1 no CPT,HepG2 tox
CN(C)S(=O)(=O)Oc1cccc(C(=O)Nc2ccc(Cl)c(Cl)c2)c1,-88*,7.3µM*,-15%,u,10µM*,-41%
CC(C)(C)OC(=O)C(Cc1ccc(OC(C)(C)C)cc1)NC(=O)CNC(=O)OCc1ccccc1 (stereo not given),-71*,16µM*,-7%,u,12µM*,-4%
Fc1ccc(NC(=S)N2CCSC2c2cccs2)cc1 (stereo not given),-1,0%,3%,u,-9%,-3%
Cc1ccc(-c2nc(NC(=O)CSc3nnnn3-c3ccccc3)ns2)cc1,-5,-13%,-9%,u,-24%,-18%
COCCn1c(SCC(=O)Nc2cccc(C(=O)OC)c2)nc2ccccc2c1=O,35,21µM*,-1%,0%,u,-18%
O=C(Nc1ccc(F)c(Cl)c1)c1cc(C2CCCN(S(=O)(=O)c3cccs3)C2)on1 (stereo not given),-26,u,x,8%,u,-15%
CN1CCc2c(sc3c2c(=O)n(-c2cccc(Cl)c2)c2nncn32)C1,7,u,3%,32%,-29%,-13%
COc1cc(N2CCCC2)c(OC)cc1/C=C(/C#N)c1cccc(F)c1,-7,u,-20%,38%,u,-12%
CC(c1ccccc1)n1c(CCCO)nc2ccccc21 (stereo not given),35,-20%,9%,0%,-9%,-1%
CC(C)c1ccccc1-n1c(SCC(=O)c2ccc3c(c2)NC(=O)CO3)nc2ccccc2c1=O,-29,18µM*,-3%,-4%,23µM*,7%
O=S(=O)(NCC(c1cccnc1)N1CCN(Cc2ccccc2)CC1)c1cc(F)ccc1F (stereo not given),-1,u,-1%,-5%,-26%,-7%
CCOc1ccc(-c2cc(OC(=O)c3ccc(F)cc3)c3c(C)oc(C)c3c(=O)c2)cc1,x,u,x,19%,16µM*,-9%
COc1ccccc1NC(=O)C(=O)/C=C(\O)c1ccccc1,x,15µM*,-2%,15%,15µM*,10%
Cc1cccc(-c2ccc3c(c2)C2CC3CCN2)c1 (stereo not given),0,21µM*,2%,23%,15µM*,-4%
C=CCNC(=O)C(=O)NCCOc1ccccc1Cl,16,12µM*,0%,-4%,u,-18%
CN1CCN(c2nc(Nc3ccc(F)cc3)nc(Nc3ccc(F)cc3)n2)CC1,-56*,21µM*,u,u,u,13µM*

# From PubChem BioAssay
